From PubChem BioAssay (Tox21)
Records with an inconclusive call do not appear. The source made the active and inactive calls. Unless noted, calls follow the shape of the full dose curve.

What was measured:
[1] = Nuclear factor erythroid 2-related factor 2/antioxidant responsive element (Nrf2/ARE) small molecule agonists: qHTS cell viability counter screen in human keratinocytes (AID 1919968; active = well fitted curve in the direction sought with a large enough effect in the repeat runs; an effect the other way counts as inactive or inconclusive; also: nearly all actives have a fitted effect of over 55% in size)
Method in brief: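 Fluorescence read-out from CellTiter-Fluor after 1 h at 37 C. Wells held HaCaT-derived ARE-luciferase reporter cells (1,500/well) treated 23 h with DMSO-dissolved compounds. Run in the same wells as the luciferase agonist read.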

[2] = Nuclear factor erythroid 2-related factor 2/antioxidant responsive element (Nrf2/ARE) small molecule agonists: luciferase reporter gene qHTS assay in human keratinocytes (AID 1919969); also: nearly all actives have a fitted effect of over 35% in size
[3] = molecular target: Gonadotropin-releasing hormone receptor (Homo sapiens) (UniProt P30968); experiment: Human gonadotropin-releasing hormone receptor (GnRHR) small molecule agonists, calcium flux assay in GnRHR-HEK293 cells (AID 1920063); also: nearly all actives have a fitted effect of over 35% in size
Gonadotropin-releasing hormone receptor (Homo sapiens), sequence (P30968 whole entry, looked up): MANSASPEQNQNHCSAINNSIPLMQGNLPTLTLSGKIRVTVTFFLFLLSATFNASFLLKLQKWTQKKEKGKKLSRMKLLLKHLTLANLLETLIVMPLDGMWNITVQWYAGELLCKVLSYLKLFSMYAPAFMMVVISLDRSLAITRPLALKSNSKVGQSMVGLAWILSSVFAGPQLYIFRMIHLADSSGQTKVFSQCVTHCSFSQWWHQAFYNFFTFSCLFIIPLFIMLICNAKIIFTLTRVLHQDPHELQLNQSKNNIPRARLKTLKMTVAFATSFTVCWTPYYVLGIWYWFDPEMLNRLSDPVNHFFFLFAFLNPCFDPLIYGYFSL
Method in brief: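 Calcium-dye fluorescence, Ex/Em=480/540, recorded every 1 sec over 3 min after compound addition to GnRHR-HEK293 cells. Cells had been seeded 18 hours earlier and dye-loaded for 1 hour at 37 C. Fifteen concentrations, triplicates.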

[4] = molecular target: KiSS-1 receptor (Homo sapiens) (UniProt Q969F8); experiment: Human kisspeptin (KISS1R) small molecule agonists, calcium flux assay in KISS1R-HEK293 cells (AID 1920064; active = well fitted curve in the direction sought with a large enough effect in the repeat runs; an effect the other way counts as inactive or inconclusive)
KiSS-1 receptor (Homo sapiens), sequence (Q969F8 whole entry, looked up): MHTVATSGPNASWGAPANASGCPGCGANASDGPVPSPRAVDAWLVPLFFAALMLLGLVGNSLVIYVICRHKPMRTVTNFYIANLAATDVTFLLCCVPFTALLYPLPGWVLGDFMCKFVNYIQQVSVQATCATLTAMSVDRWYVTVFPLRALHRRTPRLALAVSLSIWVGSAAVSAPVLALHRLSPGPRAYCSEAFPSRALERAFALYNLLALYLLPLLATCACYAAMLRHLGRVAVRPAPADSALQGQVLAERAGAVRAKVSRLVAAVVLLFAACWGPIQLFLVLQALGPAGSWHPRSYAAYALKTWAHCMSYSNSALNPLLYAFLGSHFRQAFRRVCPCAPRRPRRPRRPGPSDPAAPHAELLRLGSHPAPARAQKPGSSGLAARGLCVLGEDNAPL
Method in brief: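 Calcium flux read-out: kinetic fluorescence at Ex/Em=480/540, 1 s intervals over 3 min, after pin-tool compound addition to dye-loaded KISS1R-HEK293 cells. Fifteen concentrations, triplicates.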

[5] = G protein-coupled receptor (GPCR) small molecule agonists, calcium flux assay: HEK293 wild type cell line counter screen (AID 1920065)
Method in brief: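 Agonist mode; 18 h seeding at 37 C, 1 h dye load at 37 C; compounds pinned from DMSO, ATP as positive control; kinetic fluorescence 480/540 nm, 3 min, 1 s reads; 15 concentrations, triplicate.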

[6] = p53 small molecule agonists, cell-based qHTS assay with human liver microsomes (AID 1963577)
Method in brief: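 Fluorescence of the beta-lactamase reporter in p53RE-bla cells, detected with LiveBLAzer substrate (2 h, room temperature, dark), served as the read-out after 16 h compound exposure at 37 C with human liver microsomes and NADPH, each 0.5 mg/mL final.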

[7] = p53 small molecule agonists, cell-based qHTS assay with rat liver microsomes (AID 1963578)
Method in brief: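 Cells carrying a p53 response element–beta-lactamase reporter were plated and rested 5 h, then dosed with compound in DMSO plus rat liver microsomes and NADPH, each at 0.5 mg/mL final. After 16 h at 37 C, LiveBLAzer substrate was added for 2 h.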

[8] = p53 small molecule agonists, cell-based qHTS assay with human liver microsomes: qHTS cell viability counter screen (AID 1963579); also: nearly all actives have a fitted effect of over 45% in size
Method in brief: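 Cytotoxicity counter screen: p53RE-bla, 4,000 cells/well; 5 h settle, 37 C/5% CO2; cpd + HLM 0.5 mg/mL + NADPH 0.5 mg/mL (final); 16 h, 37 C; CellTiter-Glo, 30 min RT, luminescence.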

[9] = p53 small molecule agonists, cell-based qHTS assay with rat liver microsomes: qHTS cell viability counter screen (AID 1963580); also: nearly all actives have a fitted effect of over 45% in size
Method in brief: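 Cytotoxicity counter screen: intracellular ATP measured by CellTiter-Glo luminescence in the same wells as the beta-lactamase reporter read, on HCT-116 p53RE-bla cells exposed 16 h at 37 C to compounds with rat liver microsomes and NADPH, each 0.5 mg/mL final.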

[10] = p53 small molecule agonists, cell-based qHTS assay: qHTS cell viability counter screen (AID 1963581); also: nearly all actives have a fitted effect of over 45% in size
Method in brief: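 Cytotoxicity read-out: ATP-based luminescence (CellTiter-Glo, 30 min RT) measured in the same wells as the p53 reporter assay, HCT-116 p53RE-bla cells, 16 h compound exposure at 37 C.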

[11] = p53 small molecule agonists, cell-based qHTS assay (AID 1963582; active = well fitted activation curve with a large enough effect in the signal ratio in the repeat runs, not every such curve was filed as active; the % refers to the signal ratio)
Method in brief: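 Fluorescence intensity read-out of a beta-lactamase reporter under a p53 response element. Cells were exposed to DMSO-dissolved compounds for 16 h at 37 C, then developed with FRET substrate for 2 h at RT.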

[12] = molecular target: 5-hydroxytryptamine receptor 2A (Homo sapiens) (UniProt P28223); experiment: 5-hydroxytryptamine receptor 2A (HTR2A) small molecule antagonists, cell-based qHTS assay (AID 1963586); also: nearly all actives have a fitted effect of over 45% in size
5-hydroxytryptamine receptor 2A (Homo sapiens), sequence (P28223 whole entry, looked up): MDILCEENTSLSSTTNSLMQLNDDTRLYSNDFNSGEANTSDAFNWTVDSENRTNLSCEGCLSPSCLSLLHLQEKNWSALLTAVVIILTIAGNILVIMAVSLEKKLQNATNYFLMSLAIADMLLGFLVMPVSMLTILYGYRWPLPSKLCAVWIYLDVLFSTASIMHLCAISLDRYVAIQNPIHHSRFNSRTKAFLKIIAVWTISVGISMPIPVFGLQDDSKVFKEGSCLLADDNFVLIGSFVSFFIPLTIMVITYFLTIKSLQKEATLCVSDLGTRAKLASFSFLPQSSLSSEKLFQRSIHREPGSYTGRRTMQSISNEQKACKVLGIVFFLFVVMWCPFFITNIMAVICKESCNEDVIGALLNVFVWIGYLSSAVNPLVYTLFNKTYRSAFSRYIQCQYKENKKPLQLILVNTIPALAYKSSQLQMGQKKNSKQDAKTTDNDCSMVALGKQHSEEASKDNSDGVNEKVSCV
Method in brief: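 CHO cells stably expressing human HTR2A were plated for 18 h at 37 C, then loaded with calcium dye for 1 h. Compounds were preincubated 5 min at room temperature before DOI (4 nM solution) was added. Kinetic fluorescence was read for 3 min.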

[13] = molecular target: 5-hydroxytryptamine receptor 2A (Homo sapiens) (UniProt P28223); experiment: 5-hydroxytryptamine receptor 2A (HTR2A) small molecule agonists, cell-based qHTS assay (AID 1963587); also: nearly all actives have a fitted effect of over 30% in size
Method in brief: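 CHO cells stably expressing human HTR2A, plated 18 h, loaded with calcium dye 1 h at 37 C. Agonist mode: compounds added and intracellular calcium fluorescence recorded kinetically for 2 min at 1 sec intervals.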

[14] = molecular target: Muscarinic acetylcholine receptor M1 (Homo sapiens) (UniProt P11229); experiment: Cholinergic receptor muscarinic 1 (CHRM1) small molecule antagonists, cell-based qHTS assay (AID 1963588); also: nearly all actives have a fitted effect of over 40% in size
Muscarinic acetylcholine receptor M1 (Homo sapiens), sequence (P11229 whole entry, looked up): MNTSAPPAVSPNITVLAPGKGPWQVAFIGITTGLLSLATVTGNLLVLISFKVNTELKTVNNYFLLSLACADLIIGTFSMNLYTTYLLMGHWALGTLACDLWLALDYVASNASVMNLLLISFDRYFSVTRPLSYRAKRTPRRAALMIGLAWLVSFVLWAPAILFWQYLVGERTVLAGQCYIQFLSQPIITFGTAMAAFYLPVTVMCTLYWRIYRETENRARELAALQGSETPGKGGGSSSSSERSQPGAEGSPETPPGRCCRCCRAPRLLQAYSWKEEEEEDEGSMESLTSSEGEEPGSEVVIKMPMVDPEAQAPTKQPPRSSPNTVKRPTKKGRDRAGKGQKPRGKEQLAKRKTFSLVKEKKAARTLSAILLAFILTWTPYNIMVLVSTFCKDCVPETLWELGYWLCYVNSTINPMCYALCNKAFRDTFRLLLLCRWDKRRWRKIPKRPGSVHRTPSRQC
Method in brief: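 Compounds were tested at 15 concentrations in three independent runs. Dye-loaded CHRM1-CHO cells were exposed 5 min at room temperature before stimulation by acetylcholine added at 50nM. Intracellular calcium was read kinetically on FDSS for 3 min.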

[15] = molecular target: Muscarinic acetylcholine receptor M1 (Homo sapiens) (UniProt P11229); experiment: Cholinergic receptor muscarinic 1 (CHRM1) small molecule agonists, cell-based qHTS assay (AID 1963589); also: nearly all actives have a fitted effect of over 35% in size
Method in brief: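 Calcium flux read-out: kinetic fluorescence at 1 sec intervals after pin-tool compound addition to dye-loaded CHRM1-CHO cells (human M1). Agonist mode; 15 concentrations tested in triplicate independent runs.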

[16] = cAMP Responsive Elements (CRE) small molecule agonists, cell-based qHTS assay (AID 1963590)
Method in brief: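 Beta-lactamase reporter readout: LiveBLAzer B/G FRET substrate, 2 h at room temperature, added after 3 h compound treatment of CRE-bla HEK 293T cells at 37 C/5% CO2.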

[17] = cAMP Responsive Elements (CRE) small molecule antagonists, cell-based qHTS assay (AID 1963591; active = well fitted inhibition curve with a large enough effect in the signal ratio in the repeat runs, not every such curve was filed as active; the % refers to the signal ratio)
Method in brief: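 HEK293T CRE-bla; 18 h preincubation; compound pin-transfer; NKH477 0.25 uM final, 3 h, 37 C; LiveBLAzer FRET substrate 2 h RT.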

[18] = molecular target: Beta-2 adrenergic receptor (Homo sapiens) (UniProt P07550); experiment: Adrenergic beta2 receptor (ADRB2) small molecule antagonists, cell-based qHTS assay (AID 1963592); also: series mostly up to about 92 µM; nearly all actives have a fitted effect of over 50% in size
Beta-2 adrenergic receptor (Homo sapiens), sequence (P07550 whole entry, looked up): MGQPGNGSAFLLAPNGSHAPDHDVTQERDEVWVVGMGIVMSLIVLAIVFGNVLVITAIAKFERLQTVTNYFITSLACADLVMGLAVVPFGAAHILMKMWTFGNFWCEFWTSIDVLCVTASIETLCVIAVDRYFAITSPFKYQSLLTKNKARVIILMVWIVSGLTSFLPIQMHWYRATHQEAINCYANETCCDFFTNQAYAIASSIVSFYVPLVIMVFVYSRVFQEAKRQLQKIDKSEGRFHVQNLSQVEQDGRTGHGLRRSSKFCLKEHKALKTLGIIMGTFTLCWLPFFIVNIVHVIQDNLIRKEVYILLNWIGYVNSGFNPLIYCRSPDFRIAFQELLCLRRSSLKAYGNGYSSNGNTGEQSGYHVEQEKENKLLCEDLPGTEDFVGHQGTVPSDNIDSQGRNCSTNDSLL
Method in brief: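 Assay format: CHO-ADRB2 cells, 18-20hr seeding at 37C/5% CO2, then compound plus 1nM isoproterenol agonist mix for 0.5hr RT. Homogeneous time-resolved fluorescence cAMP detection after 1hr, expressed as 665/615 nm ratio.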

[19] = molecular target: D(2) dopamine receptor (Homo sapiens) (UniProt P14416); experiment: Dopamine D2 receptor (DRD2) small molecule agonists, cell-based qHTS assay (AID 1963594); also: nearly all actives have a fitted effect of over 35% in size
D(2) dopamine receptor (Homo sapiens), sequence (P14416 whole entry, looked up): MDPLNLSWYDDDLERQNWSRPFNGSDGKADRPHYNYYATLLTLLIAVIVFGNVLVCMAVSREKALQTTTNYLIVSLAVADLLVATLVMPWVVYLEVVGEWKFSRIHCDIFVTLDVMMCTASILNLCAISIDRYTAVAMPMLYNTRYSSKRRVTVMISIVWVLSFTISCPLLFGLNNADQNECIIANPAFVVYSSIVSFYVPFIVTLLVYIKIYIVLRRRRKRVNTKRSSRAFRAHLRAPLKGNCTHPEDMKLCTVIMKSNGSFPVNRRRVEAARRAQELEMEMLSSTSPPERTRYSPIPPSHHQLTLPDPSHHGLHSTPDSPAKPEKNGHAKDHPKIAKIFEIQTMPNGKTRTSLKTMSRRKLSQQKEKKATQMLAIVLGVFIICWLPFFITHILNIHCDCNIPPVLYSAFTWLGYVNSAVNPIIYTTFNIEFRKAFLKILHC
Method in brief: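 HEK293 cells stably expressing human DRD2, pre-treated with PDE inhibitor Ro20-1724 (0.1 mM final) and compound 10 min at room temperature, then stimulated with NKH477 (200nM […]) for 30 min. cAMP read by HTRF (665/620 nm).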

[20] = molecular target: D(2) dopamine receptor (Homo sapiens) (UniProt P14416); experiment: Dopamine D2 receptor (DRD2) small molecule antagonists, cell-based qHTS assay (AID 1963595; active = well fitted inhibition curve with a large enough effect in the signal ratio in the repeat runs, with a control signal flat; the % refers to the signal ratio)
Method in brief: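 HEK293 cells stably expressing DRD2 were preincubated with 0.1 mM Ro20-1724, then with compound for 10 min at room temperature. Cells were stimulated with 200 nM NKH477 plus 12 nM quinpirole for 30 min, and cAMP was read by HTRF.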

Measured: Potency

CC(=O)CC(N)=O
inactive: [1] | [2] | [3] | [4] | [5] | [6] | [7] | [8] | [9] | [10] | [11] | [12] | [13] | [14] | [15] | [16] | [17] | [18] | [19] | [20]

NC/C=C/C(=O)O
inactive: [1] | [2] | [3] | [4] | [5] | [6] | [7] | [8] | [9] | [10] | [11] | [12] | [13] | [14] | [15] | [16] | [17] | [18] | [20]

CCCSSCCC
inactive: [1] | [2] | [3] | [4] | [5] | [6] | [7] | [8] | [9] | [10] | [11] | [12] | [13] | [14] | [15] | [16] | [17] | [18] | [20]

COc1ccc(C(=O)NCc2ccc(OCCN(C)C)cc2)cc1OC
inactive: [1] | [2] | [3] | [4] | [5] | [6] | [7] | [8] | [9] | [10] | [11] | [12] | [13] | [14] | [15] | [16] | [17] | [18] | [19] | [20]

C=C(C)C(=O)OC(C)C
inactive: [1] | [2] | [3] | [4] | [5] | [6] | [7] | [8] | [9] | [10] | [11] | [12] | [13] | [14] | [15] | [16] | [17] | [18] | [20]

CC(=O)OCC(=O)Nc1cc(C#N)cc(NC(=O)COC(C)=O)c1Cl
inactive: [1] | [2] | [3] | [4] | [5] | [6] | [7] | [8] | [9] | [10] | [11] | [12] | [13] | [14] | [15] | [16] | [17] | [18] | [20]

CCN(CC)CCNC(=O)c1ccc(NC(C)=O)cc1
inactive: [1] | [2] | [3] | [4] | [5] | [6] | [7] | [8] | [9] | [10] | [11] | [12] | [13] | [14] | [15] | [16] | [17] | [18] | [19]
